Results published in PubChem BioAssay AID2391 (Southern Research Specialized Biocontainment Screening …, 2010).
About 410 (0.13%) of roughly 310,000 compounds were called active. Roughly 2% stayed inconclusive and do not appear here. The rule behind the calls is not given here. These entries were drawn from the full list. Measured potencies and affinities stand elsewhere.

Assay: RSV antiviral activity via CPE protection, HEp-2 cells, primary 10 µM value included (AID 2391)
Conditions: RSV-induced CPE inhibition, at 10 µM, active compounds read high

CPE inhibition, inactive:
COc1ccccc1NC(=O)N1CCN(c2ccc3nnc(-c4ccc(F)cc4)n3n2)CC1 20.8%, CCSc1ccccc1C(=O)N1CCC2(CC1)CC(=O)c1ccccc1O2 2.51%, Cc1ccccc1NC(=O)COc1cccc2c1CCNC2=O -2.82%, COc1cccc(NC(=O)COc2cccc3c2CCNC3=O)c1 -2.16%, CCOC(=O)NC(Nc1ccc(C)cn1)(C(F)(F)F)C(F)(F)F 0.51%, Cc1cccc(C(=O)NC2CCN(CC(=O)N3CCOCC3)CC2)c1 0.56%, c1ccc(-c2nnc3ccc(N4CCCC4)nn23)cc1 13.9%, O=C(c1ccc(Br)o1)N1CCN(c2ccc3nnc(-c4ccc(F)cc4)n3n2)CC1 1.21%, COc1cc(F)ccc1CN1CCC(n2nccc2NC(=O)C2CCOC2)CC1 (configuration not stated) -1%, Cc1cc(C(=O)Cn2nnc3ccccc3c2=O)c(C)n1-c1c(C)n(C)n(-c2ccccc2)c1=O 2.35%, COc1ccc(-n2c(C)cc(C(=O)Cn3nnc4ccccc4c3=O)c2C)cc1 2.15%, CN(C)c1ccc(CN(CC2CCCO2)C(=O)c2cccs2)cc1 (configuration not stated) -0.5%, Cn1c(=O)c2c(n(Cc3ccccc3)c1=O)NC(=O)C2CC(=O)O (configuration not stated) 0.62%, Cc1ccccc1OCCC(=O)Nc1ccc2c(C)cc(=O)oc2c1 1.79%, CCC(C)n1c(SCC(=O)Nc2ccccc2C(F)(F)F)nc2ccsc2c1=O (configuration not stated) 13.6%, COCCN(C(=O)C1CC1)c1nnc(-c2cccc(C)c2)s1 14%, COCCN(C(=O)C(C)C)c1nnc(-c2ccc(C)cc2)s1 1.29%, C=CCc1cccc(/C=N/NC(=O)c2ccccc2OC)c1O 4.29%, COc1ccc(Nc2ccccc2C(=O)O)cc1 -0.36%, O=C(O)c1cc([N+](=O)[O-])ccc1Nc1ccccc1 2.12%, O=C(O)c1ccccc1Nc1ccccc1C(=O)O 0.65%, O=C(O)c1ccccc1Nc1ccccc1 2.02%, O=C(NCCOc1ccccc1Cl)c1ncn[nH]1 0.27%, CSc1ccc(S(=O)(=O)NCCSC(C)(C)C)cc1 -1.64%, COc1cc(CC2COC(c3ccc(O)c(OC)c3)C2COC(C)=O)ccc1O (configuration not stated) 5.55%, CCOC(=O)CCCNC(=O)CCNC(=O)c1ccc(OCCC(C)C)cc1 -2.65%, Cc1ccc(C(=O)N2CCN(c3ccc(NC(=O)c4cccs4)cc3)CC2)cc1 3.02%
